# From PubChem BioAssay (NCATS)
# Inconclusive results are not listed. A call without a number means that no potency is given here. The source made the active and inactive calls. The call rests on the fitted dose curve; in most records, active means well fitted inhibition curve with a large enough effect; inconclusive means small, poorly fitted or top-dose-only effect; inactive means flat fitted curve, though single readings scatter.
# Molecular target: Tyrosine-protein phosphatase non-receptor type substrate 1 (Homo sapiens) + Leukocyte surface antigen CD47 (Homo sapiens) (UniProt P78324+Q08722)
# Assay: CD47-SIRPalpha protein protein interaction - Alpha assay qHTS validation (AID 1347059);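 further: bead proximity luminescence from CD47 binding SIRPalpha after compound preincubation with SIRPalpha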
# Conditions: AlphaScreen CD47-His/biotin-SIRPalpha binding, LOPAC; series mostly up to 38.3 µM
# Description: SIRPalpha is a myeloid cell expressed immunomodulatory receptor that binds the tumor expressed immune checkpoint CD47. Therapeutic disruption of this interaction leads to immune-mediated tumor rejection. This assay was used to quantitate CD47-SIRPalpha binding biochemically and evaluate chemical libraries for novel CD47-SIRPalpha inhibitors. To recapitulate the biological interaction of CD47 and SIRPalpha, we designed expression constructs to produce their recombinant, soluble, extracellular interaction domains. CD47 was produced with an N-terminal 6His tag. SIRPalpha was produced with an N-terminal Avi-Tag for site-specific biotin incorporation. The CD47-SIRPalpha interaction was measured by AlphaScreen using affinity tag linked reagents (Ni-NTA acceptor bead and streptavidin donor bead). SIRPalpha without biotin incorporation was used as a positive control inhibitor.
# PROTOCOL TABLE (as described by Miller, T. et al. 2019)
# SEQUENCE No. (e.g., 1, 2, 3, etc.); […] (e.g., Cells, Incubation, Reagent, etc.); VALUE and DESCRIPTION.
# 1a. Reagent. 2 uL SIRPalpha-biotin (25 nM) added to respective wells in Assay buffer; white/solid bottom high base, med bind 1536-well plates (Greiner 789075)
# 1b. Reagent. 2 uL Assay buffer negative control for background fluorescence
# 2. Reagent. 23 nL library compounds (7-pt, 1:4 intraplate titration series) or DMSO control transferred by Pin Tool
# 3. Centrifuge. Centrifuge plate for 30 s at 1000 RPM
# 4. Incubation.#Incubate reagents at room temperature for 30 min, protected from light
# 5. Reagent. 2 uL CD47-His (12.5 nM) in Assay buffer
# 6. Centrifuge. Centrifuge plate for 30 s at 1000 RPM
# 7. Incubation.#Incubate reagents at room temperature for 30 min, protected from light
# 8. Reagent. 1 uL Ni-NTA beads (10 ug/mL) added to respective wells
# 9. Reagent. 1 uL SAV beads (10 ug/mL) added to respective wells
# 10. Centrifuge. Centrifuge plate for 30 s at 1000 RPM
# 11. Incubation. Incubate reagents at room temperature for 30 min, protected from light
# 12. Detector. Measure AlphaScree n on EnVision (1536A1 aperture)
# Where possible, perform Donor bead dilution and addition away from direct sunlight or with bright overhead lights turned off (<100 lux, similar to hallway lighting). Lighting should still be bright enough to allow accurate pipetting.
# 1. Assay buffer composition.#Phosphate buffered saline (PBS; 10 mM Phosphate, 137 mM NaCl, and 2.7 mM KCl; pH 7.4), 0.05% IGEPAL CA-630
# 2. 23nL of […] library compounds (7 plates) or DMSO vehicle control transferred to 9 Greiner white/solid bottom high base, TC plates in 7 interplate 1:5 titrations (see Yasgar, A. et al. 2008) with Pintool. Two of the 9 plates are DMSO-only in compound field at beginning and end of compound library-treated plates.
# 12. Aperture = 1536 plate HTS AlphaScreen; plate-detector distance = 0; Total measurement time = 240; Ex. time = 80 ms (33%); Afterglow CT1 corr. factor = 0; Glow CT2 corr. factor = 0; Bleach CT3 corr. factor = 0; Ref. signal= 417733; Ref. AD gain = 2
# Potency means the concentration at half of the fitted maximal effect.
# Chain of Tyrosine-protein phosphatase non-receptor type substrate 1 (Homo sapiens) + Leukocyte surface antigen CD47 (Homo sapiens) (P78324 whole entry, looked up): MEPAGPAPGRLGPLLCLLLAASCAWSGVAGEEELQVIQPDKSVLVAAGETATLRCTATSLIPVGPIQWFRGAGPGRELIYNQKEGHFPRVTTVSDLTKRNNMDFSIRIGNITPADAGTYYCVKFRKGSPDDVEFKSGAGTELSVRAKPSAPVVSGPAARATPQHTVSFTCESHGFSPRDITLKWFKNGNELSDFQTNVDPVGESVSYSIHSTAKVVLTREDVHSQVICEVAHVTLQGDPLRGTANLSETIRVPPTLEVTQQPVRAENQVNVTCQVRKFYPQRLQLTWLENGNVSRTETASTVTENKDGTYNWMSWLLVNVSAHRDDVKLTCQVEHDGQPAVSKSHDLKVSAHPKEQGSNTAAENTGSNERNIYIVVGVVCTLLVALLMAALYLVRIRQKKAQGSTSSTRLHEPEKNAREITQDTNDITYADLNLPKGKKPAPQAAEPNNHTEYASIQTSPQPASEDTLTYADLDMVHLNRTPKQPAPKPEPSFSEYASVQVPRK
# Chain of Tyrosine-protein phosphatase non-receptor type substrate 1 (Homo sapiens) + Leukocyte surface antigen CD47 (Homo sapiens) (Q08722 whole entry, looked up): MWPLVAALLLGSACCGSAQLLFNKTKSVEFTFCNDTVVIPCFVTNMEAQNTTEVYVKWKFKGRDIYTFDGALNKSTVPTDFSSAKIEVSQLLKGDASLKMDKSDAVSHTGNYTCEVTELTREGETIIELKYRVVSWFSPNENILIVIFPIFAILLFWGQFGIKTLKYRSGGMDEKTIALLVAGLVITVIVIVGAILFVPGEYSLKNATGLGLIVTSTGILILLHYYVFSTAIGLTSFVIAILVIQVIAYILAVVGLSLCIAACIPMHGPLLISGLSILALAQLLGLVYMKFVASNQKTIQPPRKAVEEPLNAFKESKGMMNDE
row,SMILES,Potency
1,Cn1ncc(S(=O)(=O)Cc2ccccc2)c(Br)c1=O,inactive
2,O=C(O)CC1CCCc2ccccc2C1O (stereo not given),inactive
3,Cc1ccc(S(=O)(=O)/C=C/C#N)cc1,inactive
4,COc1ccc(C(=O)/C(Cc2cc(OC)c(OC)c(OC)c2)=C(\C(=O)O)c2ccc3c(c2)OCO3)cc1,inactive
5,COc1cc(SC)ccc1C(=O)N1CCC(Cc2ccccc2)CC1,inactive
6,Fc1cccc(/C=N/N=C/c2cccc(F)c2)c1,inactive
7,CCOC(=O)N1CCN(/[N+]([O-])=N/Oc2ccc([N+](=O)[O-])cc2[N+](=O)[O-])CC1,inactive
8,N=c1ccn2c(n1)O[C@H]1[C@H](O)[C@@H](CO)O[C@H]12,inactive
9,O=C1C(SCCO)=C(SCCO)C(=O)c2ccccc21,inactive
10,O=C(CCCCCN1CCN(c2ccccc2-c2ccccc2)CC1)NC1CCCc2ccccc21 (stereo not given),inactive
11,CC(=O)/C=C1\C(=O)N(C)c2ccccc21,inactive
12,COCCOc1cc2ncnc(Cl)c2cc1OCCOC,inactive
13,COc1ccccc1CNCCCCCCNCCCCCCCCNCCCCCCNCc1ccccc1OC,inactive
14,NC[C@H]1O[C@@H](n2cnc3c(N)ncnc32)[C@H](O)[C@@H]1O,inactive
15,O=C(c1ccc(Cl)cc1)N1CCN(c2ccc([N+](=O)[O-])c3ncccc23)CC1,inactive
16,CN1CCc2ccccc2Cc2[nH]c3ccccc3c2CC1,inactive
17,COc1ccc(-c2cc(=O)c3c(O)c(OC)c(OC)cc3o2)cc1O,inactive
18,O=c1cc(-c2ccccc2)oc2c(O)c(O)ccc12,inactive
19,Clc1ccc(N2CCN(Cc3c[nH]c4ncccc34)CC2)cc1,inactive
20,S=C(S)OC1CC2CC1C1CCCC21 (stereo not given),inactive

row,SMILES,Potency
1,COc1ccc(Br)cc1S(=O)(=O)NC(=O)/C=C/c1ccccc1Cc1ccc2ccccc2c1,inactive
2,CN1CCc2cc(NC(=O)Nc3cccnc3)ccc21,inactive
3,C[N+]1(C)CCC(OC(=O)C(c2ccccc2)c2ccccc2)CC1,inactive
4,NCCCCCCCCCCN,inactive
5,O=[N+]([O-])c1ccc2c(c1)S(=O)(=O)C=C2,inactive
6,O=C(Nc1ccc2[nH]ncc2c1)C1CCC1,inactive
7,NC(=S)c1ccc[n+]([C@@H]2O[C@@H](COP(=O)([O-])OP(=O)(O)OC[C@H]3O[C@@H](n4cnc5c(N)ncnc54)[C@H](OP(=O)(O)O)[C@@H]3O)C(O)C2O)c1 (stereo not given in full),inactive
8,COc1cccc(OC)c1OCCNCC1COc2ccccc2O1 (stereo not given),inactive
9,O=C(O)CNC(=O)C(CS)Cc1ccccc1 (stereo not given),inactive
10,O=c1[nH]c2cc([N+](=O)[O-])c([N+](=O)[O-])cc2[nH]c1=O,inactive
11,CN=c1nc(-c2ccccc2)n(-c2ccccc2)s1,inactive
12,COc1cc(C(O)CO)ccc1OS(=O)(=O)O (stereo not given),inactive
13,c1cnc2c(c1)ccc1cccnc12,185 nM (active)
14,S=c1[nH]c(-c2ccccc2)cn1-c1ccccc1,inactive
15,Fc1ccc2[nH]c(CN3CCN(c4ccccn4)CC3)cc2c1,inactive
16,COC1=C(OC)C(=O)c2ccccc2C1=O,inactive
17,Nc1nc(Cl)nc2c1ncn2[C@@H]1O[C@H](CO)[C@@H](O)[C@H]1O,inactive
18,O=C1/C(=C/c2ccsc2)CC/C1=C\c1cccs1,inactive
19,CC1(C)CCC=[N+]1[O-],inactive
20,NCCSSCCN,inactive
